The binders below were run against GGA3 1-153 VHS (domain begin residue: 1, domain end residue: 153) (assay: phage ELISA signal ratio (GST-PRM binding over GST background); higher = stronger binding of peptide-phage to the PRM).
How it was run: (§1)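 Human peptide recognition domains were expressed in 96-well plates as fusions to the C-terminus of glutathione S-transferase (GST) and selected against an M13 phage library displaying randomized hexadecapeptides, cysteine-free and glycine-flanked, on the gene-8 major coat protein. Five selection rounds were run, and approximately 48 individual clones from rounds 4 and 5 were tested by phage ELISA. Each value is the ELISA signal on the GST-domain fusion divided by the signal on GST alone. Positive clones were sequenced.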

Row | Binder | phage ELISA signal ratio
1 | PDTELIDVHQWRTSQW | 22.1
2 | QTDDPMWIPHQWFQAG | 23.1
3 | EMDVEMWFPHFMNHSF | 34.5

What follows are binders tested against GGA3 579-723 Alpha_adaptinC2 (domain begin residue: 579, domain end residue: 723) in the same assay as above.
How it was run: as §1

Row | Binder | phage ELISA signal ratio
4 | IQWNDMDFENLSGWWG | 4.03
5 | IENSQPWITEYGAWEV | 6.07
6 | ASQWEWDDWLYIHSQT | 7.22
7 | SFTWDSFESYVEPWKY | 9.04
8 | AWGKYQSWEPQEWPAT | 13.4
9 | DWSQWQTAAMEEMITW | 18.5
10 | DTWMWGGYVSHTVQPY | 23.1
11 | GEQMMWVDWGQWHWYE | 26
12 | DEWGQWQLHESVFLME | 27.9
13 | WEDWMEDWRQWEEPRK | 31.4

Target: T1, GIGYF1 448-540 GYF (domain begin residue: 448, domain end residue: 540), O75420
T1 chain: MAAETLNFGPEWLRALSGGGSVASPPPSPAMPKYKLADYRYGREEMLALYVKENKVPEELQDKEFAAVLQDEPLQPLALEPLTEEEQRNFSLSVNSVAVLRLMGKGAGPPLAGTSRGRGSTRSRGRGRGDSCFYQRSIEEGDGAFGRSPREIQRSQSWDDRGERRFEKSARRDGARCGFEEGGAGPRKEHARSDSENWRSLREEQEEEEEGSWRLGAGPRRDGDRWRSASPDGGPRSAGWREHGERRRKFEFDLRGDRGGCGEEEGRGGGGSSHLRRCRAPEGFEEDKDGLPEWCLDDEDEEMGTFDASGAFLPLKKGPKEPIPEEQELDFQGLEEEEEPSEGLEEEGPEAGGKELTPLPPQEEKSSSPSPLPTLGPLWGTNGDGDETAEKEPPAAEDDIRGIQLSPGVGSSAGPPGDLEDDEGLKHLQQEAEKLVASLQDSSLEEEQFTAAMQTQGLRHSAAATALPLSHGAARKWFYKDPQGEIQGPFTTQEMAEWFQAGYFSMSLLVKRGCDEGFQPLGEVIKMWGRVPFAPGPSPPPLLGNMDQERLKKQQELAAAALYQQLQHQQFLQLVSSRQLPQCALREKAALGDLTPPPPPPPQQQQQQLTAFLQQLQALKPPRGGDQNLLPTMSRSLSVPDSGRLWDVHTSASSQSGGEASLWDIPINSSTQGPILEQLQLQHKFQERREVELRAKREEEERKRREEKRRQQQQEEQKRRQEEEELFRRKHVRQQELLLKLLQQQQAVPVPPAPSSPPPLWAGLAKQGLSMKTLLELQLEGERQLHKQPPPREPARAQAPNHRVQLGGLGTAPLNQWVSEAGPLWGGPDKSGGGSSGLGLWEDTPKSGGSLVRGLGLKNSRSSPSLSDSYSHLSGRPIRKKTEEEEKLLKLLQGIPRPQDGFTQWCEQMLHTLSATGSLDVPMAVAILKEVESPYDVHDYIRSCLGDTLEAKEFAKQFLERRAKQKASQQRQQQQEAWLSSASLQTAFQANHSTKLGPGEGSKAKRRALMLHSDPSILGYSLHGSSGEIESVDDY
Experiment: as above
How it was run: as §1

Row | Binder | phage ELISA signal ratio
14 | SAPPGYQTGLLMAEYR | 7.85
15 | DHWGPPGLTWHVMERA | 10.1
16 | TIDTPPGFPTSQHEGM | 16.8
17 | GPPGFHQHADVMRYEM | 20.9

Target: T2, SPRED2 1-124 WH1 (domain begin residue: 1, domain end residue: 124), Q7Z698
T2 chain: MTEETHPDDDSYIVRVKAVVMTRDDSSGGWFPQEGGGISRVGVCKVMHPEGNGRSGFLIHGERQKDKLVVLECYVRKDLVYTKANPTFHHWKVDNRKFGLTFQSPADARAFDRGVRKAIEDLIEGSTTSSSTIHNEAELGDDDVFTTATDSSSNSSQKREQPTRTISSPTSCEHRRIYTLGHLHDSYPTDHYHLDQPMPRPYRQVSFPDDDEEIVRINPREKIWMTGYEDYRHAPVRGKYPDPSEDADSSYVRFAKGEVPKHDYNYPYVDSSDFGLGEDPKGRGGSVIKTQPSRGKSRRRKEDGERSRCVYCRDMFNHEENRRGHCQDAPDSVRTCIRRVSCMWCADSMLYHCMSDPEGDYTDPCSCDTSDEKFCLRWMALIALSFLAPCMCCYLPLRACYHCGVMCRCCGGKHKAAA
Experiment: as above
How it was run: as §1

Row | Binder | phage ELISA signal ratio
18 | SAPPGYQTGLLMAEYR | 3.46

Target: T3, GIGYF2 507-602 GYF (domain begin residue: 507, domain end residue: 602), Q6Y7W6
T3 chain: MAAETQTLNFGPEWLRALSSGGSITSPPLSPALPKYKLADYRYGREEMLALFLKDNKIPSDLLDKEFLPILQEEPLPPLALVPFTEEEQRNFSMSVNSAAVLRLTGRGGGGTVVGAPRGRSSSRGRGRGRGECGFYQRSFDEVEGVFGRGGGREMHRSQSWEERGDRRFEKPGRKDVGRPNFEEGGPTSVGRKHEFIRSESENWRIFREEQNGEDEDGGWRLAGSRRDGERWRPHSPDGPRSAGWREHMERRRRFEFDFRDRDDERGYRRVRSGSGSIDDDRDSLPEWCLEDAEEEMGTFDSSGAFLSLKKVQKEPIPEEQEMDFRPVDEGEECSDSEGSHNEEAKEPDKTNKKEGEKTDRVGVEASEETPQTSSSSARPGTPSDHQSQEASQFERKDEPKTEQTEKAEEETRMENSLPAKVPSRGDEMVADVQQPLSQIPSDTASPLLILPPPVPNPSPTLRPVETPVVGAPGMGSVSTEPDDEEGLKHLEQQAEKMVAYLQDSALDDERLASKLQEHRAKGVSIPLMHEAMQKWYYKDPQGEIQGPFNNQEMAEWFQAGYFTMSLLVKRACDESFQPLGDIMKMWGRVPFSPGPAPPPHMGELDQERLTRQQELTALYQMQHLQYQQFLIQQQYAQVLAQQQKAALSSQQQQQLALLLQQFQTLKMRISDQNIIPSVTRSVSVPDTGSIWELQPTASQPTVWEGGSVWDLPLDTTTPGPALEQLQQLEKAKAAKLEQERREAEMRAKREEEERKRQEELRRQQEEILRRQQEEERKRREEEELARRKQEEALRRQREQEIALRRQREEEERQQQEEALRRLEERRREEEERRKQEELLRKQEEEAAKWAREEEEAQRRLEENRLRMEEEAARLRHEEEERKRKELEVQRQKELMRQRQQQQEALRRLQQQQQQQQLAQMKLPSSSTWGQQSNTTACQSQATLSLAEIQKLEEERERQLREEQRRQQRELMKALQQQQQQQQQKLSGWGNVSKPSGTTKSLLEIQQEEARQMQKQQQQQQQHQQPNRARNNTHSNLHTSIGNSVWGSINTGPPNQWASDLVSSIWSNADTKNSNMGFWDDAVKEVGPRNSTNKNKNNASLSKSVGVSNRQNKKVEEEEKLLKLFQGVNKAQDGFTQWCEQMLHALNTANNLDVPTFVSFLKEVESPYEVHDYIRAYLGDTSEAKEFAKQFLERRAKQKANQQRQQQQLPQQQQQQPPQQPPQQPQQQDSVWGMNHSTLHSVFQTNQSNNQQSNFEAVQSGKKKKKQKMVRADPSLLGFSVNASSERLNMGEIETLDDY
Experiment: as above
How it was run: as §1

Row | Binder | phage ELISA signal ratio
19 | QRPPGNWGEVTQVPIL | 9.77
20 | ARDLPPGFVMSPENAM | 11.7
21 | NMFMPPGFAPQQVQMH | 13.9
22 | EGMGPPGFWVGSDLRG | 14.7
23 | AMTPPGFPHNTQMIRA | 16.9
24 | TPPGYTMLMKEHSARH | 20.5
25 | QPPPGWVPSTELLEFL | 23.1
26 | SEVHPPGFAQEHHIMQ | 23.9
27 | NYPNHPPGYEKWFQTM | 26.6
28 | RFPPGMMQQLPQYADS | 29.9

Target: T4, GNA14 2-355 G-alpha (domain begin residue: 2, domain end residue: 355), O95837
T4 chain: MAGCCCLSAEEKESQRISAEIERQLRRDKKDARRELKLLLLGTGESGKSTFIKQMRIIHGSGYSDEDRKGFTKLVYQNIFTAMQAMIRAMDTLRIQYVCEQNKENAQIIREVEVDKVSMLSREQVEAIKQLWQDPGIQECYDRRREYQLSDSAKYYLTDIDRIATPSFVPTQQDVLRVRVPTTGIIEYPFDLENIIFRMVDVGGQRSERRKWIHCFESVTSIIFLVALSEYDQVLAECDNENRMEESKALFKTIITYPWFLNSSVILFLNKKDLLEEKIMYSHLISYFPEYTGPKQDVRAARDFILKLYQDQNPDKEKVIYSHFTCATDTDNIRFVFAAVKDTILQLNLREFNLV
Experiment: as above
How it was run: as §1

Row | Binder | phage ELISA signal ratio
29 | QPDQIRFGPYISFSAI | 24.3
30 | DGDVQKWGPYYSFTQQ | 28.9

These binders were tested against GNAI1 2-354 G-alpha (domain begin residue: 2, domain end residue: 354), P63096 in the same assay as above.
GNAI1 2-354 G-alpha (domain begin residue: 2, domain end residue: 354), P63096, sequence (P63096 whole entry): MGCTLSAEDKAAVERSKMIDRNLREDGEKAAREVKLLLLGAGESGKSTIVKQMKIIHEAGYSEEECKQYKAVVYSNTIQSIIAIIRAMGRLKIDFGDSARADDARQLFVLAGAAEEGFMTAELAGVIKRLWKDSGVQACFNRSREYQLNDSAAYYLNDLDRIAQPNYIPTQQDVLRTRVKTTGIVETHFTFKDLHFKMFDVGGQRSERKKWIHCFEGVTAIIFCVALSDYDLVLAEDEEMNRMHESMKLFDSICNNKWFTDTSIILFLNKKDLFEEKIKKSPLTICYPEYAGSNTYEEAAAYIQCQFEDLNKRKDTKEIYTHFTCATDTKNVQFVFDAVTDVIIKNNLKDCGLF
How it was run: as §1

Row | Binder | phage ELISA signal ratio
31 | IVVGDWENEWFAHLVK | 4.48
32 | DAHWWEEPWFIKSQEE | 13.8
33 | WWEAPWAMEMLDEETG | 16.6
34 | YHDTGLSNEWFMIRYF | 18
35 | IPDWLVDYEWGQWVEG | 31.6
36 | SVPWYSEPWAIDMMSF | 49.6

Target: T5, GNAQ 2-359 G-alpha (domain begin residue: 2, domain end residue: 359), P50148
T5 chain: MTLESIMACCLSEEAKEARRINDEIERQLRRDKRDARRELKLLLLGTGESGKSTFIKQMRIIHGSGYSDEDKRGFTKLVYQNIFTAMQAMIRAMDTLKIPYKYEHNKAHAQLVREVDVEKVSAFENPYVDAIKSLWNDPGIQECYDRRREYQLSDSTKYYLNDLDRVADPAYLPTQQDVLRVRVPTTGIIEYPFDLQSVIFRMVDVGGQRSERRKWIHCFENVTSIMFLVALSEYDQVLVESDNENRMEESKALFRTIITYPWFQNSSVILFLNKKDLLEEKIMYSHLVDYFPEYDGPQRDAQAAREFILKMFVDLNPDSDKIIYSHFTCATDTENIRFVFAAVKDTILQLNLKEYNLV
Experiment: as above
How it was run: as §1

Row | Binder | phage ELISA signal ratio
37 | AWQISEEWKVREAYQQ | 25.5
38 | ITAEWQAREEYKLRVQ | 29.2

Target: T6, GNAZ 2-355 G-alpha (domain begin residue: 2, domain end residue: 355), P19086
T6 chain: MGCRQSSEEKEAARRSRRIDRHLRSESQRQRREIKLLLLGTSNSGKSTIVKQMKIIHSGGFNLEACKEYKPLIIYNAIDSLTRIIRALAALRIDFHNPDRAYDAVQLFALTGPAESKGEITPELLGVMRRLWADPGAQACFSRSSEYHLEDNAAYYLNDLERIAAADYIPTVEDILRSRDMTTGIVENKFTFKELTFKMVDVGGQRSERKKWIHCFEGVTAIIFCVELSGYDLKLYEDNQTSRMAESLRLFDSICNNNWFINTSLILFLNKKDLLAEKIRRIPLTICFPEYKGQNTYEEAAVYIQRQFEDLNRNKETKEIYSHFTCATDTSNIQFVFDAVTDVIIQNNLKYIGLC
Experiment: as above
How it was run: as §1

Row | Binder | phage ELISA signal ratio
39 | QWPTYSQWMTRDEILI | 3.11
40 | SMEWWSKGDVSLIDIS | 4.45
41 | DVPPLWMMAEYSFPWE | 5.11
42 | DMTRAVFWEFWDHLDV | 7.78
43 | PQQHFWEMDVPMIQLW | 8.66
44 | NEWDIPLLDLTMLPWA | 8.79
45 | DVEPLWSQWVTWDWQE | 11.1
46 | VSYEWWMPGDTQMMEV | 11.2
47 | HEEGMAEQWFWLHFAP | 11.9
48 | EDSGLEWFMQWSHGYV | 13.9
49 | WETWFEQKEVLIDAYY | 14.6
50 | HAWWYNENLDQWVDTS | 16.7
51 | WVWDYSQDQWVPASVQ | 17.2
52 | MPFDHWTMDDVEMLVL | 17.5
53 | MLPFQDWYTQDDVLMN | 17.6
54 | HDVEPIWSMPWWQMDY | 17.6
55 | PGSENEAEYWFNIMRQ | 19.7
56 | WSLMDDVSPWWEMEQI | 20.5
57 | WRWDEYDHQFVEEVQM | 25.2
58 | QWEFEHDATLLVLEQM | 26.5
